In PubChem BioAssay (EPA / NIEHS) one finds AC50 and outcome data, which are given here for four molecules.

Experiment [1] in a line: ATG_DR4_LXR_CIS: Attagene CIS-FACTORIAL HepG2 Assay for human Liver X Receptor (LXR), DR4 submotif (AID 2282929). The following applies: HepG2 Attagene DR4 cis-reporter, mRNA transcription; actives raise or lower the signal. In short, it runs like this: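 DR4 cis-reporter in HepG2, 24 h exposure. Detection: RT-PCR, 6-FAM labelling, CE fragment analysis. Endpoint fitted bidirectionally, DMSO = baseline.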

Experiment [2] has as its target Aryl hydrocarbon receptor (Homo sapiens) (UniProt P35869). Description: ATG_Ahr_CIS: Attagene CIS-FACTORIAL HepG2 Assay for human Aryl Hydrocarbon Receptor (Ahr) (AID 2282930). The settings on record: HepG2 AhR cis-factorial reporter transcription; actives raise or lower the signal. In short, it runs like this: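 HepG2 cells transiently transfected with cis-element-driven multiplexed reporter transcription units; endogenous transcription factor activity measured as reporter mRNA 24 h after dosing. RT-PCR, 6-FAM labelling, HpaI digestion, capillary electrophoresis; bidirectional fitting versus DMSO baseline.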

The nature of experiment [3]: ATG_AP_1_CIS: Attagene CIS-FACTORIAL HepG2 Assay for human Activator Protein 1 (AP-1) (AID 2282931). The settings on record: HepG2 Attagene cis-factorial AP-1 reporter mRNA; actives raise or lower the signal. The method, boiled down: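 Cis-regulated reporter units transiently expressed in HepG2 report endogenous transcription-factor activity. Signal: reporter mRNA at 24 h, via RT-PCR and fluorescent capillary electrophoresis. Endpoint derived by bidirectional fitting, DMSO as negative control.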

Experiment [4] is described as follows: ATG_AP_2_CIS: Attagene CIS-FACTORIAL HepG2 Assay for human Activator Protein 2 (AP-2) (AID 2282932). The following applies: HepG2 AP-2 cis-reporter, Attagene transcription factor profiling; actives raise or lower the signal. In short, it runs like this: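 Cells (HepG2) transfected with promoter-driven reporter constructs, treated 24 h. Total RNA reverse-transcribed, reporter cDNA PCR-amplified, FAM-labelled by primer extension, digested, resolved by capillary electrophoresis. Activity fitted both directions versus DMSO.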

Experiment [5] is described as follows: ATG_BRE_CIS: Attagene CIS-FACTORIAL HepG2 Assay for human Bone Morphogenetic Protein (BMP) Response Element (BRE) (AID 2282933). The following applies: HepG2 BMP response element reporter, Attagene transcription factor profiling; actives raise or lower the signal. In short, it runs like this:
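A HepG2 multiplex reporter system measured inducible reporter mRNA 24 h post-dosing. Detection: RT-PCR, 6-FAM primer extension, HpaI digestion, capillary electrophoresis. Activity fitted bidirectionally relative to DMSO.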

For experiment [6], the target named is Retinoic acid receptor alpha (Homo sapiens) (UniProt P10276). As to the kind of experiment: ATG_DR5_RAR_CIS: Attagene CIS-FACTORIAL HepG2 Assay for human Retinoic Acid Receptor Alpha (RARE), DR5 submotif (AID 2282934). The following applies: HepG2 Attagene cis-factorial RARE DR5 reporter, mRNA; actives raise or lower the signal. In short, it runs like this: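 HepG2 cells transiently transfected with multiplexed reporter units under cis (DR5 RARE) promoters, so endogenous transcription factor activity is measured. After 24 h compound exposure, reporter mRNA is quantified by RT-PCR with fluorescent labelling and capillary electrophoresis; bidirectional fitting versus DMSO.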

Experiment [7] is described as follows: ATG_E_Box_CIS: Attagene CIS-FACTORIAL HepG2 Assay for human Enhancer Box (E-box) (AID 2282936). The settings on record: HepG2 E-box cis-reporter transcription, actives raise or lower the signal. In short, it runs like this: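 Endogenous transcription factor activity was sensed in human HepG2 liver cells through transfected cis-promoter reporter units. After 24 h of dosing, total RNA was reverse-transcribed and reporter cDNA resolved by capillary electrophoresis.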

Experiment [8] is described as follows: ATG_M_61_CIS: Attagene CIS-FACTORIAL HepG2 Assay for M61 Transcription Factor (Internal Marker) (AID 2282937). The settings on record: HepG2 Attagene CIS-FACTORIAL M61 internal marker reporter; actives raise or lower the signal. In short, it runs like this: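 Background-control endpoint: HepG2 cells with cis-regulated reporter constructs, 24 h exposure, reporter mRNA detected via fluorescent primer extension and capillary electrophoresis; values from bidirectional fitting with DMSO baseline.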

Experiment [9] in a line: ATG_EGR_CIS: Attagene CIS-FACTORIAL HepG2 Assay for human Early Growth Response 1 (EGR1) (AID 2282938). The settings on record: HepG2 Attagene CIS-FACTORIAL EGR reporter mRNA; actives raise or lower the signal. In short, it runs like this:
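Endpoint derived by bidirectional fitting versus DMSO vehicle. Method: cis-promoter reporter units transfected into HepG2, 24 h dosing, RNA isolation, RT-PCR with 6-FAM primer extension and HpaI digestion, then capillary electrophoresis fluorescence detection.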

Experiment [10] can be described thus: ATG_M_19_CIS: Attagene CIS-FACTORIAL HepG2 Assay for M19 Transcription Factor (Internal Marker) (AID 2282939). The settings on record: HepG2 Attagene CIS-FACTORIAL M19 internal marker reporter; actives raise or lower the signal. The method, boiled down: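 Chemical-treated HepG2 (24 h) with MRTU constructs; reporter transcripts detected by fluorescent RT-PCR fragment analysis on capillary electrophoresis. Internal background marker, DMSO as baseline.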

Experiment [11] in a line: ATG_ERE_CIS: Attagene CIS-FACTORIAL HepG2 Assay for Estrogen Response Element (ERE) (AID 2282940). The following applies: HepG2 ERE cis-reporter, Attagene RNA transcript; actives raise or lower the signal. In short, it runs like this:
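Human liver cells (HepG2) bearing transiently transfected, promoter-regulated reporter units were exposed 24 h. Reporter mRNA induction was detected by capillary electrophoresis of labelled RT-PCR products and fitted bidirectionally to DMSO.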

The nature of experiment [12]: ATG_Ets_CIS: Attagene CIS-FACTORIAL HepG2 Assay for human Erythroblast Transformation Specific (ETS) (AID 2282941). The following applies: HepG2 ETS cis-reporter transcription, actives raise or lower the signal. In short, it runs like this: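 RT-PCR/capillary electrophoresis fluorescence read-out of reporter mRNA; HepG2 transient multi-reporter transfection; 24 h compound exposure; gain or loss of signal fitted bidirectionally relative to DMSO.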

In experiment [13] the target is Hepatocyte nuclear factor 3-beta (Homo sapiens) (UniProt Q9Y261). As to the kind of experiment: ATG_FoxA2_CIS: Attagene CIS-FACTORIAL HepG2 Assay for human Forkhead box A2 (FOXA2) (AID 2282942). The following applies: HepG2 cis-reporter transcription factor activity, 24 h; actives raise or lower the signal. The method, boiled down: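 Measured: reporter mRNA induction or loss in HepG2 transiently carrying multiple cis-regulated reporter units, 24 h after dosing. Quantified by RT-PCR plus capillary electrophoresis, normalised to DMSO.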

Experiment [14] is described as follows: ATG_FoxO_CIS: Attagene CIS-FACTORIAL HepG2 Assay for human Forkhead box O (FoxO) (AID 2282943). The settings on record: HepG2 Attagene cis-reporter, FoxO element, mRNA; actives raise or lower the signal. In short, it runs like this:
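HepG2 cells transiently transfected with cis-promoter-driven multiple reporter transcription units; 24 h after chemical dosing, reporter mRNA quantified by RT-PCR, fluorescent primer extension, HpaI digestion and capillary electrophoresis. Bidirectional fitting versus DMSO baseline.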

A short description of experiment [15]: ATG_GATA_CIS: Attagene CIS-FACTORIAL HepG2 Assay for human GATA Binding Protein (AID 2282944). The settings on record: HepG2 GATA cis-element reporter, Attagene multiplex mRNA; actives raise or lower the signal. The method, boiled down:
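Transfected cis-reporter HepG2 cells were treated with chemicals for 24 hours. Total RNA was then converted to cDNA, amplified with reporter-specific primers and analysed by fluorescent capillary electrophoresis, using DMSO-treated wells as baseline.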

The nature of experiment [16]: ATG_GLI_CIS: Attagene CIS-FACTORIAL HepG2 Assay for human Zinc Finger Protein GLI1 (AID 2282945). The following applies: HepG2, Attagene cis-factorial reporter mRNA, GLI element; actives raise or lower the signal. In short, it runs like this:
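HepG2 cells transiently transfected with cis-promoter multiplexed reporter units report endogenous transcription factor activity. After 24 h chemical exposure, reporter mRNA was quantified by RT-PCR, 6-FAM labelling, HpaI digestion and capillary electrophoresis, with bidirectional fitting against DMSO.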

For experiment [17], the target named is Bile acid receptor (Homo sapiens) (UniProt Q96RI1). As to the kind of experiment: ATG_IR1_CIS: Attagene CIS-FACTORIAL HepG2 Assay for human Nuclear Receptor Subfamily 1 Group H Member 4 (NR1H4), IR1 submotif (AID 2282946). The settings on record: IR1 reporter transcription, actives raise or lower the signal. The method, boiled down: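 Readout: reporter transcript levels by RT-PCR with fluorescent capillary electrophoresis, from HepG2 cells transiently transfected with multiplexed cis-regulated reporters and dosed 24 h. Gain- or loss-of-signal fitted versus DMSO negative control.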

Experiment [18] in a line: ATG_GRE_CIS: Attagene CIS-FACTORIAL HepG2 Assay for human Glucocorticoid Response Elements (GRE) (AID 2282947). The settings on record: HepG2 GRE cis-reporter, Attagene multiplex mRNA; actives raise or lower the signal. In short, it runs like this: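 Cells (HepG2) bearing transfected cis-promoter reporter transcription units were treated with chemical for 24 hours. Reporter mRNA was measured via RT-PCR with capillary electrophoresis, and activity was fitted in both directions relative to DMSO.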

The nature of experiment [19]: ATG_ISRE_CIS: Attagene CIS-FACTORIAL HepG2 Assay for human Interferon Regulatory Factor 1 (IRF1) binding to an Interferon-Stimulated Response Element (ISRE) (AID 2282948). The settings on record: HepG2 ISRE cis-reporter (Attagene), mRNA transcription readout; actives raise or lower the signal. In short, it runs like this:
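Read-out: fluorescent RT-PCR products resolved by capillary electrophoresis, reporting endogenous transcription factor activity via ISRE-driven reporter mRNA in transfected HepG2 cells dosed for 24 h; gain or loss fitted relative to DMSO.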

Experiment [20] concerns the target Transcription factor E2F1 (Homo sapiens) (UniProt Q01094). Description: ATG_E2F_CIS: Attagene CIS-FACTORIAL HepG2 Assay for human E2F Transcription Factor 1 (AID 2282935). The settings on record: HepG2 Attagene cis-reporter, E2F reporter RNA transcripts; actives raise or lower the signal. In short, it runs like this:
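First, HepG2 cells were transfected with reporter transcription units. Next, they were dosed for 24 h. Then RNA was isolated, converted to cDNA, PCR-amplified, FAM-labeled, HpaI-digested and analyzed by capillary electrophoresis.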

Molecules are shown by their SMILES. Active and inactive are the calls of the source. Rule for the calls: active = hit-call score of the fitted dose curve at least 0.9, where 1 is the maximum; inactive = score below 0.9.

As a reminder, the AC50 is the concentration at which the activity in the assay is half-maximal.

Sequence of Aryl hydrocarbon receptor (Homo sapiens) (P35869 whole entry, looked up): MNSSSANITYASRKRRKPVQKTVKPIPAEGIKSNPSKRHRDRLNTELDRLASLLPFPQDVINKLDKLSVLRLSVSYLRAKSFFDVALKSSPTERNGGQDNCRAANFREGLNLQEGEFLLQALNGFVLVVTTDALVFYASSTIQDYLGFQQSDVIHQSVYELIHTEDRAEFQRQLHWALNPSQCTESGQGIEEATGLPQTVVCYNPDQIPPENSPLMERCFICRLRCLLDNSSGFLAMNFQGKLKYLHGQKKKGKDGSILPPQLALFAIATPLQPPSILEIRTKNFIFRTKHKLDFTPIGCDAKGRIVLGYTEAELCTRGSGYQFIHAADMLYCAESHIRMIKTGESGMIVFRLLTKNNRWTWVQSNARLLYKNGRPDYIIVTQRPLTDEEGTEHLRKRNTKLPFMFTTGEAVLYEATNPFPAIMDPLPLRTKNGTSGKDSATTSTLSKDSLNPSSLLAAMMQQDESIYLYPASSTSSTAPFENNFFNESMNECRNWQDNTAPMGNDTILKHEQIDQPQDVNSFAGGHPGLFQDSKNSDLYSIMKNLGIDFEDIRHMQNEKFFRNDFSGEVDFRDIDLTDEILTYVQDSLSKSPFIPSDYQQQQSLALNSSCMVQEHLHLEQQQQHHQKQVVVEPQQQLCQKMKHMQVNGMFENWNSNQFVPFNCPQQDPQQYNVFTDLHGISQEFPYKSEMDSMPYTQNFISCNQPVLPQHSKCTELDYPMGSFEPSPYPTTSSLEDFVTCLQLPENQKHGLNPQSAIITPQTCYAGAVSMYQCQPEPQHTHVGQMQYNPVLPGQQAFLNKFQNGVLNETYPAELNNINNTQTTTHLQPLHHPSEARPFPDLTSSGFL
Sequence of Bile acid receptor (Homo sapiens) (Q96RI1 whole entry, looked up): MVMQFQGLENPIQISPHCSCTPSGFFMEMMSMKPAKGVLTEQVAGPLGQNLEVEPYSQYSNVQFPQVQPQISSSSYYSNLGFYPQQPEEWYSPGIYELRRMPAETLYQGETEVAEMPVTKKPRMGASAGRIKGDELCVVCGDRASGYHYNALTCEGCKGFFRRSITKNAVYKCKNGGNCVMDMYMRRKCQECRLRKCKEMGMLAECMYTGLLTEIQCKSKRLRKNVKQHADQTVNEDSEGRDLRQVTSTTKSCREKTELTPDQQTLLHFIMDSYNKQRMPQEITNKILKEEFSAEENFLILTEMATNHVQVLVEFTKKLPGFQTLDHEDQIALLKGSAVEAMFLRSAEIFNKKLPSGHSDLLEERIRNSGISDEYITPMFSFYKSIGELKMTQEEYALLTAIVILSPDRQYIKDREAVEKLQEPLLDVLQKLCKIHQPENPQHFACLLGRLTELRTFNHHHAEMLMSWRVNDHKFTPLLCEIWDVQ
Sequence of Hepatocyte nuclear factor 3-beta (Homo sapiens) (Q9Y261 whole entry, looked up): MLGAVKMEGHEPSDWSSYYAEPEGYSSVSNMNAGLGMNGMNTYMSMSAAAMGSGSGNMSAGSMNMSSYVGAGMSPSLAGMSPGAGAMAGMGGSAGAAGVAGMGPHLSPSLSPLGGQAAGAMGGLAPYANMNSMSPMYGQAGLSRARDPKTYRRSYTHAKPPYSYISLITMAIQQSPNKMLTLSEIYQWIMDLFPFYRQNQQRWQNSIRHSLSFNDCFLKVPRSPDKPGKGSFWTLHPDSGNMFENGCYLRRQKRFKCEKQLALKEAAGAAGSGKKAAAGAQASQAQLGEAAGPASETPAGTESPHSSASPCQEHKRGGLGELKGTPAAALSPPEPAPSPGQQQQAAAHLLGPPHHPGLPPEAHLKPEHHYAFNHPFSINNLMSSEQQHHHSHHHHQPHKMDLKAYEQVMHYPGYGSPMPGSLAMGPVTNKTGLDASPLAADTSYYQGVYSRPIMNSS
Sequence of Retinoic acid receptor alpha (Homo sapiens) (P10276 whole entry, looked up): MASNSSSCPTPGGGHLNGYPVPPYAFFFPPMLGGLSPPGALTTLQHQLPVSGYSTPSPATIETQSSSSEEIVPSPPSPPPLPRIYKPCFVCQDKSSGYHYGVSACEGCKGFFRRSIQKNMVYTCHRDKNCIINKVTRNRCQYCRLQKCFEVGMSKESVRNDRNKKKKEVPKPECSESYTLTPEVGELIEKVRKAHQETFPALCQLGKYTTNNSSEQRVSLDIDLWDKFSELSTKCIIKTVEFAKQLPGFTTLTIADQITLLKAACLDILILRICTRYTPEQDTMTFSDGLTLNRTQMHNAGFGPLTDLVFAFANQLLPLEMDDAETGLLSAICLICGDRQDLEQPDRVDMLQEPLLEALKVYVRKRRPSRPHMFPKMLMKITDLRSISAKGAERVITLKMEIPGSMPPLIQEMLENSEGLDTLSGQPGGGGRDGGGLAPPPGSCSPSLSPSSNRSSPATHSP
Sequence of Transcription factor E2F1 (Homo sapiens) (Q01094 whole entry, looked up): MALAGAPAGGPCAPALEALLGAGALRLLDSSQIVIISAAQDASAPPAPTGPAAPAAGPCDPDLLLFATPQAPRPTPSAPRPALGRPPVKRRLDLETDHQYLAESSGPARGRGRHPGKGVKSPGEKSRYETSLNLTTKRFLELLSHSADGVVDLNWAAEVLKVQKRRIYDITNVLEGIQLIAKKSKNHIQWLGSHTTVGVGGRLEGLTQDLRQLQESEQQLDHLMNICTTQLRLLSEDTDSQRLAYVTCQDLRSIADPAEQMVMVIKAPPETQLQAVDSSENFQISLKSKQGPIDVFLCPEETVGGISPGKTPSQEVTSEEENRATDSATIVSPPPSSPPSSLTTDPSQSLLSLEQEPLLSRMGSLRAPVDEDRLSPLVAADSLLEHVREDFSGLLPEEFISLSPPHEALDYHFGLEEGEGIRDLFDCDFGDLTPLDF

On to `CC(=Cc1ccccc1)[N+](=O)[O-]`, for which the AC50 is 5880 nM (active) in experiment [1]; 19900 nM (active) in experiment [3]; 16600 nM (active) in experiment [4]; 17000 nM (active) in experiment [7]; 11100 nM (active) in experiment [14]; 16800 nM (active) in experiment [15]. In addition, the concentration at half-maximal activity (AC50) was 20100 nM (active) in [16], 5550 nM (active) in [17] and 7140 nM (active) in experiment [19]. In addition, the molecule was called inactive in [2], in [5], in [6], in experiment [8], in experiment [9] and in experiment [10]. The call in experiment [11], in experiment [12], in [13] and in experiment [18] was inactive.
Regarding `CC(=O)CN(CC(C)=O)N=O`, the call in experiment [1], in experiment [2], in experiment [3], in experiment [4], in experiment [5] and in [20] was inactive. Besides, the result in experiment [7], in experiment [8], in [9], in [10], in experiment [11] and in experiment [12] was inactive. For the same molecule, the molecule was called inactive in [13], in experiment [14], in experiment [15], in [16], in experiment [18] and in experiment [19].
For the molecule `CC(C)CP(=S)(S)CC(C)C`, the outcome in experiment [1], in [2], in experiment [3], in experiment [4], in experiment [5] and in [20] was inactive. Further, the outcome in experiment [7], in experiment [8], in experiment [9], in [10], in experiment [11] and in experiment [12] was inactive. Besides, the outcome in [13], in experiment [14], in experiment [15], in [16], in experiment [17] and in experiment [18] was inactive. The molecule was classed as inactive in experiment [19].
Regarding `[F][Sn]([c]1ccccc1)([c]1ccccc1)[c]1ccccc1`, the AC50 in experiment [1] is 528 nM (active); in experiment [2], 329 nM (active); in experiment [4], 1840 nM (active); in experiment [7] it was 593 nM (active); in [9], 336 nM (active); in experiment [11] it was 17.7 nM (active). For the same molecule, the concentration at half-maximal activity (AC50) in experiment [12] is 320 nM (active); in [13], 892 nM (active); in [16] it was 2180 nM (active); in [17], 1240 nM (active); in experiment [19] it was 562 nM (active). For the same molecule, the call in experiment [3], in [5], in [6], in experiment [14], in experiment [15] and in experiment [18] was inactive.
